{"source": "PubChem BioAssay (NCATS)", "note": "Results filed as inconclusive are left out. Values without a mark were called inactive. Active and inactive are the calls of the source. Calls follow the shape of the dose curve; as a rule, active = well fitted cell-killing curve with a large enough effect; inconclusive = small, poorly fitted or top-dose-only effect, or effect the other way; inactive = no such curve, though single readings can be large or run the other way. Non-standard residues stand in square brackets, D forms with d. Residues, ends and D or L forms follow the SMILES beside them. *: point of attachment. Sta = CC(C)C[C@H](N)[C@@H](O)CC(=O)O; Isovaleryl = CC(C)CC(=O)*"}
{"experiment": "Quantitative High-Throughput drug screen in 47 multiple myeloma cell lines against the NCATS MIPE library collection: JJN3_DSMZ cell viability assay (AID 1918966; also: nearly all actives have a fitted effect of over 50% in size; also: potency is read from the fitted curve at half-maximal effect)", "conditions": "JJN3 myeloma cells viability, CellTiter-Glo ATP, 48 h; series mostly up to 45.8 µM; viability, % of DMSO: at the top concentration", "how_it_was_run": "(§1)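 CellTiter-Glo ATP luminescence gave viability after 48 h compound treatment at 37C of 500 multiple myeloma cells per well. Normalisation used DMSO-only wells as 100% and media-only wells as 0% viability; primary qHTS of approved and investigational drugs.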", "units": {"viability, % of DMSO": "%"}}
{"smiles": "Oc1ccc2ccccc2c1SSc1c(O)ccc2ccccc12", "Potency": "7.43 µM (active)"}
{"smiles": "CC(C)CC(=O)N[C@H](C(=O)N[C@H](C(=O)N[C@@H](CC(C)C)[C@@H](O)CC(=O)N[C@@H](C)C(=O)N[C@@H](CC(C)C)[C@@H](O)CC(=O)O)C(C)C)C(C)C", "note": "(Isovaleryl-VV[Sta]A[Sta]-OH)", "viability, % of DMSO": 149}
{"smiles": "COc1ccc(C2(C#N)CCC(C(=O)O)CC2)cc1OC1CCCC1", "note": "(stereo unspecified)", "viability, % of DMSO": 147}
{"smiles": "Cc1cc(C2CCCCC2)n(O)c(=O)c1", "Potency": "18.7 µM (active)"}
{"smiles": "CN(C)c1ccc(O)c2c1C[C@H]1C[C@H]3[C@H](N(C)C)C(=O)C(C(N)=O)=C(O)[C@@]3(O)C(=O)C1=C2O", "Potency": "20.9 µM (active)"}
{"smiles": "O=C(NCCO[N+](=O)[O-])c1cccnc1", "viability, % of DMSO": 138}
{"smiles": "Cc1c(C(=O)NN2CCCCC2)nn(-c2ccc(Cl)cc2Cl)c1-c1ccc(Cl)cc1", "Potency": "20.9 µM (active)"}
{"experiment": "Quantitative High-Throughput drug screen in 47 multiple myeloma cell lines against the NCATS MIPE library collection: H1112_PLB cell viability assay (AID 1918967; also: nearly all actives have a fitted effect of over 30% in size; also: potency is read from the fitted curve at half-maximal effect)", "conditions": "H1112 myeloma cells viability, ATP luminescence, 48 h; series mostly up to 45.8 µM; viability: at the top concentration", "how_it_was_run": "as §1"}
{"smiles": "O=C(O)CCNC(=O)c1ccc(N=Nc2ccc(O)c(C(=O)O)c2)cc1", "viability": "122%"}
{"smiles": "CCN(CC)CCOc1ccc(Nc2ncc3cc(-c4c(Cl)cccc4Cl)c(=O)n(C)c3n2)cc1", "Potency": "5.9 µM (active)"}
{"smiles": "Cc1nc2n(c(=O)c1CCN1CCC(c3noc4cc(F)ccc34)CC1)CCCC2", "viability": "111%"}
{"smiles": "COC(=O)N[C@H](C(=O)N[C@@H](Cc1ccccc1)[C@@H](O)CN(Cc1ccc(-c2ccccn2)cc1)NC(=O)[C@@H](NC(=O)OC)C(C)(C)C)C(C)(C)C", "viability": "93.8%"}
{"smiles": "Nc1cc(C(Cl)=C(Cl)Cl)c(S(N)(=O)=O)cc1S(N)(=O)=O", "viability": "112%"}
{"smiles": "CCC1=C(C)CN(C(=O)NCCc2ccc(S(=O)(=O)NC(=O)NC3CCC(C)CC3)cc2)C1=O", "note": "(stereo unspecified)", "viability": "129%"}
{"smiles": "CNC[C@H](O)c1ccc(O)c(O)c1", "viability": "87.7% [at 92.2 µM]"}
{"smiles": "Oc1ccc2ccccc2c1SSc1c(O)ccc2ccccc12", "Potency": "11.8 µM (active)"}
{"smiles": "Oc1ccc(-c2nc(-c3ccc(F)cc3)c(-c3ccncc3)[nH]2)cc1", "Potency": "8.33 µM (active)"}
{"smiles": "CCCCCCCCCCCCCCCCCCCCCCO", "viability": "108%"}
{"smiles": "CS(=O)(=O)OCCCCOS(C)(=O)=O", "viability": "122%"}
{"smiles": "N=C(N=C(N)N)N1CCOCC1", "viability": "112%"}
{"smiles": "C[C@H](Cn1cnc2c(N)ncnc21)OCP(=O)(O)O", "viability": "118%"}
{"smiles": "O=c1c(O)c(-c2cc(O)c(O)c(O)c2)oc2cc(O)cc(O)c12", "viability": "97.8%"}
{"smiles": "O=C(c1ccccc1)c1ccc2n1CCC2C(=O)O", "note": "(stereo unspecified)", "Potency": "13.2 µM (active)"}
{"smiles": "CC[C@]1(O)C[C@H]2CN(CCc3c([nH]c4ccccc34)[C@@](C(=O)OC)(c3cc4c(cc3OC)N(C=O)[C@H]3[C@@](O)(C(=O)OC)[C@H](OC(C)=O)[C@]5(CC)C=CCN6CC[C@]43[C@@H]65)C2)C1", "Potency": "0.0093 µM (active)"}
{"smiles": "Cc1cc(O)c2c(c1)C(=O)c1cc(O)cc(O)c1C2=O", "viability": "131%"}
{"smiles": "Nc1ccc(S(N)(=O)=O)cc1", "viability": "106%"}
{"smiles": "O=C(NCC1CCCCN1)c1cc(OCC(F)(F)F)ccc1OCC(F)(F)F", "note": "(stereo unspecified)", "Potency": "8.33 µM (active)"}
{"smiles": "Cc1cc(=O)oc2cc(O)ccc12", "viability": "101%"}
{"smiles": "COC(=O)C1=C(C)NC(C)=C(C(=O)OC(C)C)C1c1cccc2nonc12", "note": "(stereo unspecified)", "Potency": "3.32 µM (active)"}
{"smiles": "CCC(C)(Oc1ccc(C2(c3ccc(OC(C)(CC)C(=O)O)cc3)CCCCC2)cc1)C(=O)O", "note": "(stereo unspecified)", "viability": "113%"}
{"smiles": "Cc1cc(C2CCCCC2)n(O)c(=O)c1", "Potency": "13.2 µM (active)"}
{"smiles": "COCCCOc1ccnc(CS(=O)c2nc3ccccc3[nH]2)c1C", "note": "(stereo unspecified)", "viability": "92%"}
{"smiles": "N=C(N)c1ccc2cc(OC(=O)c3ccc(N=C(N)N)cc3)ccc2c1", "viability": "83.1%"}
{"smiles": "COc1cc2c(cc1OC)C1CC(=O)C(CC(C)C)CN1CC2", "note": "(stereo unspecified)", "viability": "96.6%"}
{"smiles": "O=C(O)c1cccc(-c2noc(-c3ccccc3F)n2)c1", "viability": "107%"}
{"smiles": "O=C(NCCO[N+](=O)[O-])c1cccnc1", "viability": "130%"}
{"smiles": "Cc1c(C(=O)NN2CCCCC2)nn(-c2ccc(Cl)cc2Cl)c1-c1ccc(Cl)cc1", "Potency": "23.5 µM (active)"}
{"experiment": "Quantitative High-Throughput drug screen in 47 multiple myeloma cell lines against the NCATS MIPE library collection: Karpas25_ECACC cell viability assay (AID 1918968; also: nearly all actives have a fitted effect of over 35% in size; also: potency is read from the fitted curve at half-maximal effect)", "conditions": "Karpas25 myeloma viability, CellTiter-Glo ATP, 48 h; series mostly up to 45.8 µM; viability (% of control): at the top concentration", "how_it_was_run": "as §1", "units": {"viability (% of control)": "%"}}
{"smiles": "O=C(O)CCNC(=O)c1ccc(N=Nc2ccc(O)c(C(=O)O)c2)cc1", "Potency": "0.0037 µM (active)"}
{"smiles": "COc1cc2c(N3CCN(C(=O)Nc4ccc(OC(C)C)cc4)CC3)ncnc2cc1OCCCN1CCCCC1", "Potency": "9.35 µM (active)"}
{"smiles": "CCN(CC)CCOc1ccc(Nc2ncc3cc(-c4c(Cl)cccc4Cl)c(=O)n(C)c3n2)cc1", "Potency": "0.0209 µM (active)"}
{"smiles": "Cc1nc2n(c(=O)c1CCN1CCC(c3noc4cc(F)ccc34)CC1)CCCC2", "viability (% of control)": 106}
{"smiles": "Nc1cc(C(Cl)=C(Cl)Cl)c(S(N)(=O)=O)cc1S(N)(=O)=O", "viability (% of control)": 114}
{"smiles": "CCC1=C(C)CN(C(=O)NCCc2ccc(S(=O)(=O)NC(=O)NC3CCC(C)CC3)cc2)C1=O", "note": "(stereo unspecified)", "viability (% of control)": 93.7}
{"smiles": "CNC[C@H](O)c1ccc(O)c(O)c1", "Potency": "5.4 µM (active)"}
{"smiles": "Oc1ccc2ccccc2c1SSc1c(O)ccc2ccccc12", "Potency": "8.33 µM (active)"}
{"smiles": "Oc1ccc(-c2nc(-c3ccc(F)cc3)c(-c3ccncc3)[nH]2)cc1", "Potency": "7.43 µM (active)"}
{"smiles": "CCCCCCCCCCCCCCCCCCCCCCO", "viability (% of control)": 103}
{"smiles": "CS(=O)(=O)OCCCCOS(C)(=O)=O", "viability (% of control)": 122}
{"smiles": "Nc1nc(N)c(N=O)c(OCC2CCCCC2)n1", "Potency": "5.9 µM (active)"}
{"smiles": "C[C@H](Cn1cnc2c(N)ncnc21)OCP(=O)(O)O", "viability (% of control)": 124}
{"smiles": "O=C(c1ccccc1)c1ccc2n1CCC2C(=O)O", "note": "(stereo unspecified)", "Potency": "2.96 µM (active)"}
{"smiles": "CC[C@]1(O)C[C@H]2CN(CCc3c([nH]c4ccccc34)[C@@](C(=O)OC)(c3cc4c(cc3OC)N(C=O)[C@H]3[C@@](O)(C(=O)OC)[C@H](OC(C)=O)[C@]5(CC)C=CCN6CC[C@]43[C@@H]65)C2)C1", "Potency": "0.0105 µM (active)"}
{"smiles": "Cc1cc(O)c2c(c1)C(=O)c1cc(O)cc(O)c1C2=O", "Potency": "2.09 µM (active)"}
{"smiles": "Nc1ccc(S(N)(=O)=O)cc1", "viability (% of control)": 110}
{"smiles": "O=C(NCC1CCCCN1)c1cc(OCC(F)(F)F)ccc1OCC(F)(F)F", "note": "(stereo unspecified)", "Potency": "9.35 µM (active)"}
{"smiles": "Cc1cc(=O)oc2cc(O)ccc12", "Potency": "4.69 µM (active)"}
{"smiles": "Nc1ccn([C@@H]2O[C@H](CO)[C@@H](O)C2O)c(=O)n1", "note": "(stereo partly specified)", "Potency": "1.48 µM (active)"}
{"smiles": "COC(=O)C1=C(C)NC(C)=C(C(=O)OC(C)C)C1c1cccc2nonc12", "note": "(stereo unspecified)", "Potency": "5.26 µM (active)"}
{"smiles": "COc1ccc(C2(C#N)CCC(C(=O)O)CC2)cc1OC1CCCC1", "note": "(stereo unspecified)", "Potency": "23.5 µM (active)"}
{"smiles": "CCC(C)(Oc1ccc(C2(c3ccc(OC(C)(CC)C(=O)O)cc3)CCCCC2)cc1)C(=O)O", "note": "(stereo unspecified)", "Potency": "13.2 µM (active)"}
{"smiles": "Cc1cc(C2CCCCC2)n(O)c(=O)c1", "Potency": "3.32 µM (active)"}
{"smiles": "CC1(C)C(=O)N(CCN2CCC(C(=O)c3ccc(F)cc3)CC2)c2ccccc21", "Potency": "13.2 µM (active)"}
{"smiles": "N=C(N)c1ccc2cc(OC(=O)c3ccc(N=C(N)N)cc3)ccc2c1", "Potency": "9.35 µM (active)"}
{"smiles": "COc1cc2c(cc1OC)C1CC(=O)C(CC(C)C)CN1CC2", "note": "(stereo unspecified)", "viability (% of control)": 109}
{"smiles": "O=C(NOCC1CC1)c1ccc(F)c(F)c1Nc1ccc(I)cc1Cl", "Potency": "11.8 µM (active)"}
{"smiles": "CN(C)c1ccc(O)c2c1C[C@H]1C[C@H]3[C@H](N(C)C)C(=O)C(C(N)=O)=C(O)[C@@]3(O)C(=O)C1=C2O", "Potency": "16.6 µM (active)"}
{"smiles": "Cc1c(C(=O)NN2CCCCC2)nn(-c2ccc(Cl)cc2Cl)c1-c1ccc(Cl)cc1", "Potency": "23.5 µM (active)"}
